Screen size: about 65,000 compounds; about 2,100 (3.2%) showed an effect of 50% or more. The median lay at about -52%. The entries come from a sample that favours strong results as a whole.
The compounds below were run on Plasmodium falciparum (assay: Screen against P. falciparum Asexual Blood Stage (ABS), at 5uM). Conditions: tested at 5 uM.
Type: functional, Dd2

Row | Structure (SMILES) | INHIBITION
1 | Cn1nccc1C(=O)Nc1cc(C(F)(F)F)c[nH]c1=O | 56.5%
2 | Cn1ccnc1CN1CCCN(C(=O)COC2CCCCC2)CC1 | -46.8%
3 | CS(=O)(=O)N1CC2(CCN(CC3CCCCC3)C2)Cc2ccccc21 (stereo unspecified) | -36.9%
4 | Cc1cnn(CC(=O)N2CCC(Nc3ccc(C)nn3)CC2)c1 | 56.7%
5 | CN(C)C(=O)CN1CCC2(COCc3cnc(-c4ccccc4)nc32)C1 (stereo unspecified) | -24.6%
6 | CCc1nc(CN2CCN(C(=O)C3(C#N)CCCC3)CC2)cs1 | -79.7%
7 | COc1ccc(C[C@H]2CN(C3CCOCC3)CC[C@H]2OCC2CC2)cc1 | 68.4%
8 | COc1ccc(CN2CCCN(C(=O)C(C)n3ccnc3)CC2)cc1 (stereo unspecified) | 63.1%
9 | CC(C)Nc1nc(-c2ccccc2)nc2c1CCN(C(=O)C1CC1)CC2 | 27.8%
10 | O=S(=O)(c1cccnc1)N1CCN(Cc2nc(-c3cccs3)cs2)CC1 | -29%
11 | Cc1noc(CN2CCOC(CN(C)C)C2)n1 (stereo unspecified) | -84.3%
12 | CC(C)N1CCC2(C=C(C(=O)N(C)C)c3ccccc32)CC1 | -3.5%
13 | CCN1CCN(CCNC(=O)c2ccn(-c3ccc(F)cc3)n2)CC1 | -11.4%
14 | COC1CCN(CCNC(=O)NCC(C)c2cccc(C)c2)CC1 (stereo unspecified) | 54.5%
15 | CNC(=O)c1cccc(CNC(C)c2cc(Cl)ccc2OC)c1 (stereo unspecified) | -5.94%
16 | c1ccc(C2(CNCc3cnc(N4CCOCC4)nc3)CC2)cc1 | -22.6%
17 | Clc1ccc(CN(CCN2CCOCC2)Cc2cccnc2)c(Cl)c1 | 35.4%
18 | Cc1cccc(C2(CNC(=O)C(C)NC(N)=O)CCCC2)c1 (stereo unspecified) | 69.9%
19 | Cc1cc(C2CCCN(CCC(=O)N3CCc4ccccc43)C2)n[nH]1 (stereo unspecified) | 62.9%
20 | COCCN1CCN(CCCS(=O)(=O)c2ccccc2)CC1C (stereo unspecified) | -121%
21 | COCCNC(=O)c1cc(C(C)C)nc(N2CCCCC2)n1 | -39.9%
22 | Cc1cc(C)c(CCNC(=O)CN2CCCN(C(N)=O)CC2)c(C)c1 | -67.4%
23 | CCCOCCN1CCC2(CC1)CC(=O)N(Cc1cc(F)cc(F)c1)C2 | 38.7%
24 | Cn1ncc2c(N[C@H]3CCCC[C@@H]3O)nc(C(C)(C)C)nc21 | -65.3%
25 | O=C(NC1CCCC1)c1nc(COc2ccc3c(c2)OCO3)no1 | -118%
26 | CS(=O)(=O)N1CC(c2nc(N)ncc2-c2ccc(F)cc2)C1 | -47.4%

Row | Structure (SMILES) | INHIBITION
27 | O=C(O)c1nnn(-c2cccc(C(F)(F)F)c2)c1-c1ccncc1 | -16.4%
28 | CCS(=O)(=O)N1CCc2c(COCc3ccncc3)cncc2C1 | -181%
29 | Cc1c[nH]nc1C1CCCN1Cc1nccn1C (stereo unspecified) | 57.3%
30 | Cc1ccc(Nc2nccc(C3CCCN(CC(=O)N(C)C)C3)n2)nc1 (stereo unspecified) | -3.51%
31 | COc1cc(CNCC2CNc3ccnn3C2)ccn1 (stereo unspecified) | -129%
32 | CC(C)(C)NC(=O)CN1CCCNCC1 | -113%
33 | Cn1ccnc1C(=O)N[C@@H]1CN(CC2CCOCC2)[C@@H]2CCCO[C@@H]21 | -60%
34 | CC(C(=O)Nc1ccccc1F)S(C)(=O)=O (stereo unspecified) | -75.4%
35 | N#CCCCOc1cccnc1NC(=O)Cc1ccccc1F | -150%
36 | c1cc(CNCc2ccc(-n3cncn3)nc2)cc(OC2CCCC2)c1 | -6.1%
37 | Cc1cccc(-c2ccc(C(=O)N3CCSCC3)c(=O)[nH]2)c1 | -14.2%
38 | COC(=O)NCC(=O)NCC1(c2c(F)cccc2F)CCCC1 | 69.7%
39 | Cn1cc(CN2CCOCC3(CCN(C4CCOCC4)C3)C2)cn1 (stereo unspecified) | -41.5%
40 | CCc1c(C)sc2ncnc(N3CCN(C4CCOCC4)CC3)c12 | 33.7%
41 | COc1ccc(-c2ccc(C3CNCCO3)nc2)cc1 (stereo unspecified) | 65%
42 | CCS(=O)(=O)N1CCC(C(=O)NC(Cc2ccsc2)c2nccs2)CC1 (stereo unspecified) | -83.8%
43 | CN(C)C(=O)CN1C[C@H]2CC[C@@H](C1)N(C/C=C/c1ccc(F)cc1)C2 | 43.5%
44 | Cc1ccc(N2CCCC(NCc3ccc(C)s3)C2)nn1 (stereo unspecified) | -34.1%
45 | CN(C)c1ccc(C(CNS(=O)(=O)c2cccs2)N2CCCC2)cc1 (stereo unspecified) | 54.2%
46 | CO[C@H]1C[C@@H](O)C12CCN(C(=O)CCCOc1ccccc1)CC2 | -224%
47 | Cc1ccc(-c2cn[nH]c2C2CCCN(c3ncccn3)C2)cc1 (stereo unspecified) | -1.86%
48 | COc1ccc(C)c(NC(=O)NCc2ncnn2C)c1 | -80.2%
49 | OCc1cn([C@@H]2c3ccccc3C3(CCNCC3)[C@H]2O)nn1 | -114%
50 | CCNC(=O)C1CCN(Cc2ccc(C(=O)Nc3nnc(C)s3)cc2)C1 (stereo unspecified) | -162.2%
51 | Cc1cccc(C2(CNC(=O)CO)CCCC2)c1 | -108%

— ChEMBL document CHEMBL4513216, “Probing the Open Global Health Chemical Diversity Library for Multistage-Active Starting Points for Next-Generation Antimalarials” (ACS Infect Dis, 2020)
